Source: PubChem BioAssay (several laboratories)
Keap1 Nrf2 FP: inhibitors of human Keap1-Nrf2 protein-protein interaction; Keap1 Kelch-Nrf2 peptide fluorescence polarization, 1536-well; inhibition, % at 9.4 µM; 340,000 compounds, 0.15% hits; AID 504523; in the data active means inhibition above about 12%;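 further: human Keap1 Kelch domain with fluorescein labeled Nrf2 9mer peptide probe; 0% = neutral control wells and 100% = peptide positive control; higher means more block of Keap1 binding to Nrf2 peptide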
Target sequence (Q14145 whole entry, looked up, the tested form may be a part): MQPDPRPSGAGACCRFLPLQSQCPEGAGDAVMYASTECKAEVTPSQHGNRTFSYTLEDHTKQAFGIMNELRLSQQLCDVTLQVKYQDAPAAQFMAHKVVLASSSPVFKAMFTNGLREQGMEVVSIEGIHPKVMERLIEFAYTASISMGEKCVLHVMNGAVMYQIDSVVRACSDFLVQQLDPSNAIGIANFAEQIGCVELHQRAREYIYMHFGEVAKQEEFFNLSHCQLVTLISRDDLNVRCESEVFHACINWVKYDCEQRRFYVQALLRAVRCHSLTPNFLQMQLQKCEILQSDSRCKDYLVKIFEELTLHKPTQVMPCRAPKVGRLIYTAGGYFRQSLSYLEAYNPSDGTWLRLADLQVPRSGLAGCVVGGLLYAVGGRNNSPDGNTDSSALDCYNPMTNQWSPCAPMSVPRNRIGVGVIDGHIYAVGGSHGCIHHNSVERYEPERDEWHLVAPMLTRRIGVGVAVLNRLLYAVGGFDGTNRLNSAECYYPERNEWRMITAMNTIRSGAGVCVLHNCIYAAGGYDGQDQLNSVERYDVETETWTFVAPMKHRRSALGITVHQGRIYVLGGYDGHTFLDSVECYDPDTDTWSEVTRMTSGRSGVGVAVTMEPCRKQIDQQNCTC
eLon inh: inhibits E. coli Lon protease; P0A9M0; purified E. coli Lon protease, fluorescence polarization; inhibition, % at 7.94 µM; 360,000 compounds, 0.42% hits; AID 602123; in the data active means inhibition above about 13%, passing the limit was not always enough;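 further: 0% = enzyme with probe and DMSO and 100% = no enzyme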
LANA DNA inh: KSHV C-LANA DNA binding inhibition; MBP-C-LANA/FAM-LBS DNA binding, fluorescence polarization; inhibition, % at 9 µM; 340,000 compounds, 0.078% hits;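 active means highest replicate inhibition at or above 60% at 9 µM, even if other replicates fall short; inactive means all replicates below 60% inhibition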;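 further: 0% = neutral control wells and 100% = 4 µM acridine orange control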
RTF Ca sens act: cardiac RTF calcium sensitization. IANBD-labeled TnC RTF fluorescence at EC20 calcium; 0% EC20 calcium, 100% full calcium. P19429+P45379. activation, % at 7.2 µM. 340,000 compounds, 0.24% hits. AID 493008;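 active means activation above the mean over all tested compounds plus 3 SD, cut at about 30% in these data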;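 further: rise in fluorescence read as greater calcium sensitivity of cardiac thin filaments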
Cardiac RTF inh: cardiac RTF calcium desensitization. P19429+P45379. IANBD-labeled cardiac RTF, Ca2+ fluorescence. inhibition, % at 7.15 µM. 340,000 compounds, 0.12% hits. AID 493244;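 active means inhibition above the mean inhibition of all tested compounds plus 3 SD, cut at about 17% in these data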;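 further: assay run at fixed EC70 calcium of 1.6 mM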
E coli Lon conf: E. coli Lon inhibition confirmation; AID 602230; inhibition, % at 7.94 µM; purified E. coli Lon, fluorescence polarization; 1,400 compounds, 31% hits; shares compounds with eLon inh; in the data active means inhibition above about 16%;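 further: 0% = enzyme with probe and DMSO and 100% = no enzyme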
Numbers without * were called inactive. Rows were chosen to be rich in hits. Some 0.82% of all compounds tested hit in one or more screens of this group.

What do the screens show for `COc1ccc(C(=O)Oc2ccc3ccc(=O)oc3c2)cc1OC`?
Keap1 Nrf2 FP: 1; eLon inh: 3; LANA DNA inh: -1; RTF Ca sens act: -2; Cardiac RTF inh: 6

Results for COC(=O)C1=C(C)NC(C)=C(C(=O)OCC2CCCO2)C1c1cccc(Cl)c1 (stereo unspecified) ?
Keap1 Nrf2 FP: 0; eLon inh: 22*; LANA DNA inh: -1; RTF Ca sens act: -6; Cardiac RTF inh: -2; E coli Lon conf: -1

What do the screens show for `Nc1nc(C2C(=O)CCCC2=O)cs1`?
Keap1 Nrf2 FP: 10; eLon inh: 30*; LANA DNA inh: 11; RTF Ca sens act: 6; Cardiac RTF inh: -22; E coli Lon conf: 16

What do the screens show for `COc1ccc(NC(=O)Nc2nccs2)cc1`?
Keap1 Nrf2 FP: 1; eLon inh: 16*; LANA DNA inh: -1; RTF Ca sens act: -2; Cardiac RTF inh: -2; E coli Lon conf: -3

How did CCN(CC)S(=O)(=O)c1ccc(N2CCOCC2)c(NC(=O)c2cc3ccccc3o2)c1 do in these assays?
eLon inh: 30*; E coli Lon conf: -2

Results for Cc1nn(C(C)C(=O)N2CCCC2)c(=O)c2nn(-c3ccccc3)c(C)c12 (stereo unspecified) ?
Keap1 Nrf2 FP: -2; eLon inh: 8; LANA DNA inh: -1; RTF Ca sens act: -5; Cardiac RTF inh: 6

Results for O=C1CCC[C@@H]2C=C[C@H](c3ccc(Br)cc3)[C@H]3CCN1[C@@H]32 ?
eLon inh: 0

How did CCOC(=O)CSc1nc2cc(C)ccc2cc1C#N do in these assays?
Keap1 Nrf2 FP: 0; eLon inh: 27*; LANA DNA inh: 1; RTF Ca sens act: 0; Cardiac RTF inh: -10; E coli Lon conf: 9

Results for Cc1cccc(NC(=O)C(=O)NCC2CCCN2S(=O)(=O)c2ccccc2)c1 (stereo unspecified) ?
Keap1 Nrf2 FP: -5; eLon inh: -1; LANA DNA inh: -2; RTF Ca sens act: 6; Cardiac RTF inh: -12

Results for COc1ccccc1CNC(=O)COC(=O)Cn1cnc2c1c(=O)n(C)c(=O)n2C ?
eLon inh: 72*; E coli Lon conf: -2

How did CCOC(=O)[C@]12CCC=C1N(Cc1ccco1)C(=O)[C@H](CC(=O)N1CCOCC1)C2 do in these assays?
eLon inh: -4

How did CC1CCCN(C(=O)C(=O)c2cn(CC(=O)N3CCCCCC3)c3ccccc23)C1 (stereo unspecified) do in these assays?
Keap1 Nrf2 FP: 2; eLon inh: 21*; LANA DNA inh: 2; RTF Ca sens act: 1; Cardiac RTF inh: -1; E coli Lon conf: 10

Results for CC1=NN(C(=S)Nc2ccccc2)C(c2ccccc2)C1 (stereo unspecified) ?
Keap1 Nrf2 FP: 2; eLon inh: 84*; LANA DNA inh: 0; RTF Ca sens act: -5; Cardiac RTF inh: -2; E coli Lon conf: 9

Results for CC(C)(C)Nc1c(C2CCNCC2)nc2c(OCc3ccccc3)cccn12 ?
eLon inh: -5

How did COC(=O)CCCC1=CC2=C(c3ccccc3)C(=O)C(C)(OC(=O)C3CCCC3)C(=O)C2=CN1CCN1CCOCC1 (stereo unspecified) do in these assays?
Keap1 Nrf2 FP: 3; eLon inh: 84*; LANA DNA inh: 6; RTF Ca sens act: -3; Cardiac RTF inh: -11; E coli Lon conf: 24*

Results for CCCn1nc([N+](=O)[O-])c(C(C#N)c2nc3ccccc3o2)c(Cl)c1=O (stereo unspecified) ?
Keap1 Nrf2 FP: 5; eLon inh: -4; LANA DNA inh: 2; RTF Ca sens act: -9; Cardiac RTF inh: 1

What do the screens show for `O=C(CCn1c(=O)c2sccc2n(Cc2cc(=O)n3ccccc3n2)c1=O)NCc1ccco1`?
Keap1 Nrf2 FP: 4; eLon inh: 1; LANA DNA inh: 0; RTF Ca sens act: 2; Cardiac RTF inh: 0

How did C[C@H]1c2cccc(O)c2C(O)=C2C(=O)[C@]3(O)C(O)=C(C(N)=O)C(=O)[C@@H](N(C)C)C3[C@@H](O)C21 (stereo partly specified) do in these assays?
Keap1 Nrf2 FP: 3; eLon inh: -1; LANA DNA inh: -1; RTF Ca sens act: 2; Cardiac RTF inh: 8

What do the screens show for `O=C(C1=NOC2(C1)C(=O)Nc1ccccc12)N1CCOCC1` (stereo unspecified)?
eLon inh: 0

Results for N#CC1=C(N)C2=C(N3CCCCC3)CCCC2C1(C#N)C#N (stereo unspecified) ?
Keap1 Nrf2 FP: -2; eLon inh: 24*; LANA DNA inh: 41; RTF Ca sens act: 5; Cardiac RTF inh: -2; E coli Lon conf: 0

Results for COc1ccc2[nH]c(C)c(CCN(Cc3cccs3)C(=S)Nc3cccc(F)c3)c2c1 ?
Keap1 Nrf2 FP: 1; eLon inh: 27*; LANA DNA inh: 8; RTF Ca sens act: 5; Cardiac RTF inh: -28; E coli Lon conf: 10

Results for Cc1ccccc1-n1ccnc1SCC(=O)Nc1cccc(S(=O)(=O)NC2=NCCC2)c1 ?
Keap1 Nrf2 FP: 0; eLon inh: 17*; LANA DNA inh: 0; RTF Ca sens act: 1; Cardiac RTF inh: -8; E coli Lon conf: -1

How did Nc1c(NCc2ccccc2)c(=O)[nH]c(=O)n1Cc1ccccc1 do in these assays?
Keap1 Nrf2 FP: 7; eLon inh: 15*; LANA DNA inh: 17; RTF Ca sens act: 0; Cardiac RTF inh: -14; E coli Lon conf: 16

What do the screens show for `Cn1nc([N+](=O)[O-])c(C(C#N)c2ccccn2)c(Cl)c1=O` (stereo unspecified)?
Keap1 Nrf2 FP: 2; eLon inh: 17*; LANA DNA inh: 2; RTF Ca sens act: 16; Cardiac RTF inh: -8; E coli Lon conf: 12

What do the screens show for `CCCCOc1ccc(/C=C/C(=O)Nc2ccc([N+](=O)[O-])cc2C)cc1`?
Keap1 Nrf2 FP: -6; eLon inh: 6; LANA DNA inh: -2; RTF Ca sens act: 9; Cardiac RTF inh: -1

Results for O=C(CN1CCN(Cc2ccc3c(c2)OCO3)CC1)Nc1ccc(F)cc1 ?
Keap1 Nrf2 FP: -4; eLon inh: -4; LANA DNA inh: 0; RTF Ca sens act: -5; Cardiac RTF inh: -12

What do the screens show for `CCC1c2ccc(C)n2CCN1C(=O)Nc1ccccc1C(=O)OC` (stereo unspecified)?
Keap1 Nrf2 FP: 2; eLon inh: 23*; LANA DNA inh: 11; RTF Ca sens act: 8; Cardiac RTF inh: -14; E coli Lon conf: 6

What do the screens show for `O=C(COC(=O)CCc1c[nH]c2ccccc12)Nc1ccccc1`?
Keap1 Nrf2 FP: -1; eLon inh: -2; LANA DNA inh: 0; RTF Ca sens act: -3; Cardiac RTF inh: 3

Results for CCC(=O)/C=C1/Sc2ccc(OC)cc2N1CC ?
Keap1 Nrf2 FP: -4; eLon inh: 0; LANA DNA inh: -2; RTF Ca sens act: -7; Cardiac RTF inh: -2

What do the screens show for `C=CCn1c(=NC(=O)C2COc3ccccc3O2)sc2cc(S(N)(=O)=O)ccc21` (stereo unspecified)?
Keap1 Nrf2 FP: -2; eLon inh: 23*; LANA DNA inh: 2; RTF Ca sens act: 0; Cardiac RTF inh: 5; E coli Lon conf: -9
